An excerpt weighted towards active compounds, which were near 3.4% of everything screened.
SMARCA2 act – SMARCA2 function activation, primary screen | MG213 cells, MMTV-luciferase reporter, dexamethasone, overnight | activation, % at 9.1 µM | actives 1% (n = 370,000) | AID 652017; in the data active = activation above about 7.8%
H9c2 protect – myocardial damage modulation in H9c2 cells | H9c2 cardiomyocytes, H2O2 injury protection, ATPLite, 2 h | protection from H2O2 cell death, % at 20 µM | actives 0.63% (n = 360,000);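 active = compounds giving at least 50% protection of heart cells from peroxide-induced death in the single-dose screen, raw or plate-pattern-corrected value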
FXN GAA850 act – frataxin GAA850 promoter activation; HEK293 lucGAA850 FXN promoter luciferase reporter, 24 h; percent of 10 µM SAHA response; activation, % at 6 µM; actives 0.56% (n = 360,000);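 active = activation above the average of all compounds screened plus 3 SD, cutoff fixed separately per campaign, cut at about 7.5% in these data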
GalR3 antag – blocks the human galanin receptor 3; O60755; HEK293 GalR3-CNG cAMP membrane potential fluorescence; galR3 body fused to GalR1 C-terminus; inhibition, % at 3 µM; actives 0.44% (n = 360,000); AID 651719;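 active = inhibition above the screen-wide average plus 3 SD, cut at about 13% in these data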;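 note: forskolin and galanin both at EC90 stimulate the cells; cAMP rise reported by CNG channel membrane potential dye signal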
Target sequence (O60755 1-299 limits assumed): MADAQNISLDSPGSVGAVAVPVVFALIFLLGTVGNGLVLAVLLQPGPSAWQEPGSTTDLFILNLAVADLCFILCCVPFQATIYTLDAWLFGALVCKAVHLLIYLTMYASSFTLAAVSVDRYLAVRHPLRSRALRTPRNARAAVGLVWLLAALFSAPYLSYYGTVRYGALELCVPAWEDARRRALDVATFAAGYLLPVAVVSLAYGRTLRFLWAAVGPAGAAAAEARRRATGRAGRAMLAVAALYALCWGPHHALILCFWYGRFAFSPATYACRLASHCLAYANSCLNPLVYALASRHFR
COUP-TFII inh – blocks human COUP-TFII nuclear receptor | inhibition, % at 8.6 µM | HEK293T NGFI-A luciferase reporter, luminescence | actives 0.7% (n = 370,000) | AID 686940;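 active = inhibition above a per-plate cutoff, mean inhibition of test wells between control levels plus 3 SD, cut at about 38% in these data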;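 note: cells cotransfected with COUP-TFII expression vector driving the NGFI-A reporter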
Gli-Sufu block – blocks Gli-Sufu signaling in a luciferase reporter; Sufu-KO-LIGHT fibroblasts, Gli luciferase reporter luminescence; inhibition, % at 5 µM; actives 0.74% (n = 340,000); AID 588413;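 active = inhibition above about 55%, limit read from the data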
GalR3 conf – GalR3 (human) antagonism, confirmation; shares compounds with GalR3 antag; actives 59% (n = 1,600); HEK293 GalR3 CNG cAMP biosensor, membrane potential fluorescence; galR3 fused to GalR1 carboxy tail; challenged with forskolin and galanin at EC90; inhibition, % at 3 µM;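 active = inhibition above the primary screen's cutoff, the mean inhibition of all screened compounds plus 3 SD, cut at about 13% in these data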
HEK-CNG parental – acts as nonspecific agonist in parental HEK-CNG cells; shares compounds with GalR3 antag; HEK293-CNG parental cells, cAMP membrane potential fluorescence; normalised: DMSO wells 0%, forskolin wells 100%; AID 652268; activation, % at 3 µM; actives 10% (n = 1,600); in the data active = activation above about 1.3%
A number is an active result; – = inactive; · = no result given.

SMILES | SMARCA2 act | H9c2 protect | FXN GAA850 act | GalR3 antag | COUP-TFII inh | Gli-Sufu block | GalR3 conf | HEK-CNG parental
Cc1cccc(-c2nc3ccccc3c(=O)n2NC(=O)/C=C/c2ccc([N+](=O)[O-])cc2)c1 | – | – | – | 44.6 | – | – | 33.9 | –
CC(C(=O)Nc1ccc2c(c1)OCO2)N(c1ccc(Cl)cc1)S(C)(=O)=O (centres undefined) | – | – | – | – | – | – | · | ·
Cc1ccc(N(CC(=O)NCc2ccco2)C(=O)CCC(=O)Nc2nccs2)cc1 | – | – | – | 14 | – | – | – | –
CC(=O)N1CCC2(CC1)C(C#N)=C(N)Oc1n[nH]c(C(F)(F)F)c12 | – | – | – | · | – | – | – | –
COCC(=O)N/N=C/c1c(C)[nH]n(-c2ccccc2)c1=O | – | – | – | – | – | – | · | ·
COc1ccc(C/C(N)=N/n2cnnc2)cc1 | – | – | – | – | – | – | · | ·
Cc1onc(-c2c(F)cccc2Cl)c1C(=O)NC1CCCCCC1 | – | – | – | – | – | – | · | ·
CC1=C2NC(N)=[N+](CC3CC3)C(Cc3ccccc3)[C@@H]2n2c(=O)n(-c3ccccc3)c(=O)n2C1 (some centres undefined) | – | · | · | · | – | · | · | ·
O=C(OC1CCOC1=O)c1ccc(N2CCCC2)c([N+](=O)[O-])c1 (centres undefined) | – | – | – | 20 | – | – | – | –
COCCNc1oc(/C=C/c2ccccc2)nc1C#N | – | – | – | – | – | – | · | ·
CCCC(=O)N1CCCC(c2cc(C(=O)NCc3cccnc3)no2)C1 (centres undefined) | – | – | – | – | – | · | · | ·
O=C(Nc1ccccc1N1CCOCC1)c1ccc(Cl)c(S(=O)(=O)N2CCCC2)c1 | – | – | – | – | – | – | · | ·
S=c1[nH]nc(CSc2nc3ccccc3s2)n1C1CCCCC1 | – | – | – | – | – | – | · | ·
C1=CC2CC1CC2CN1CCN(Cc2ccccc2)CC1 (centres undefined) | – | – | – | · | – | – | – | 1.8
O=C(C(=O)N1CCN(c2ccc(F)cc2)CC1)N1CCCCC1 | – | – | – | 18.1 | – | – | – | –
O=C(N/N=C/c1ccccc1O)c1ccc2c(c1)OCO2 | – | – | – | – | – | – | · | ·
CCOC(=O)C1(Cc2ccccc2)CCCN(S(=O)(=O)N(C)C)C1 (centres undefined) | – | – | – | – | – | – | · | ·
CCc1ccc(NC(=O)C2CCN(S(=O)(=O)c3ccc4c(c3)CC(C)N4C(C)=O)CC2)cc1 (centres undefined) | – | – | – | 38.5 | – | – | – | –
COCCOC(=O)c1c(NC(=O)CN2c3ccccc3CC2C)sc(C(N)=O)c1C (centres undefined) | – | – | – | 16.9 | – | – | – | –
COc1cccc(-c2csc(N3CCN(C(=S)Nc4ccccc4C)CC3)n2)c1 | – | – | – | – | – | – | · | ·
COc1ccccc1NC(=S)NC(=O)c1c(-c2ccccc2Cl)noc1C | – | – | – | 15.5 | – | – | – | –
Fc1ccccc1N1CCN(CC2CC3C=CC2C3)CC1 (centres undefined) | – | – | – | – | – | – | · | ·
Fc1ccccc1/C=N/NC(=S)Nc1ccc(Cl)cc1Cl | – | – | – | – | – | – | · | ·
Cc1ccc(C(=O)N/N=c2\sc3ccccc3n2C)cc1 | – | – | – | – | – | – | · | ·
Cc1ccc(-c2nnc(COC(=O)c3cc(=O)[nH]c4ccccc34)o2)cc1 | – | – | – | 12.9 | – | – | – | –
SMILES | SMARCA2 act | H9c2 protect | FXN GAA850 act | GalR3 antag | COUP-TFII inh | Gli-Sufu block | GalR3 conf | HEK-CNG parental
COc1ccc(NS(=O)(=O)c2ccc(NC(=O)c3ccc(N(C)S(C)(=O)=O)cc3)cc2)c(OC)c1 | – | – | – | 98.8 | – | – | 106.8 | –
CC1(C(=O)O)CCCN1C(=O)c1ccco1 (centres undefined) | – | – | – | – | – | · | · | ·
Brc1ccc(OCCCN2CCOCC2)cc1 | – | – | – | 16.4 | – | – | – | –
N#Cc1ccccc1S(=O)(=O)NC(=O)[C@H]1O[C@@H](n2cnc3c(N)ncnc32)[C@H](O)[C@@H]1O | – | – | · | 21 | – | · | 45 | 1.4
CN(C)S(=O)(=O)c1ccc(C(=O)Nc2nc(-c3cc4ccccc4o3)cs2)cc1 | – | – | – | 93 | – | – | 103 | –
CN(C)S(=O)(=O)c1cccc(-c2cn3cccnc3n2)c1 | – | – | – | · | – | – | – | –
CCC(CC)NC(=O)O[C@H]1CC[C@@]23CCCN2C(=O)CCC[C@H]3C1 | · | · | · | · | – | · | · | ·
COc1cc(/C=N/N=C(N)N)ccc1OCc1ccc(Cl)cc1 | – | – | – | 92.0 | – | – | 44.7 | 1.8
CCOC(=O)c1c(O)c(Cl)c(C)[nH]c1=O | – | – | – | 15.7 | – | – | 19.1 | –
NC(=O)N/N=C/c1ccccc1OC(=O)c1cc2ccccc2oc1=O | – | – | – | – | – | – | · | ·
O=C(c1cccs1)N1CCOCC1 | – | – | – | 13 | – | – | – | –
O=C(CCCCl)Oc1ccc2cc(-c3ccc4ccccc4n3)c(=O)oc2c1 | – | – | – | 14.1 | – | – | 12.9 | –
O=C(CNCc1ccc(F)cc1)Nc1ccccc1[N+](=O)[O-] | – | – | – | 23.6 | – | – | – | –
CC(=O)Nc1cccc(NC(=O)CCc2ccccc2)c1 | – | – | – | – | – | – | · | ·
CCCCC(=O)Nc1ccc(C(=O)NCC2COc3ccccc3O2)cc1 (centres undefined) | – | · | · | · | – | · | · | ·
Cc1ccccc1NC(=O)CSc1nc(N)c2c3c(sc2n1)CSC(C)(C)C3 | – | – | – | 21.1 | – | – | 38.8 | –
CC(=O)NNc1nc(-c2ccc(C)cc2)cs1 | – | – | – | – | – | – | · | ·
Cn1nnnc1SCc1ccc(C(=O)Nc2nccs2)cc1 | – | – | – | – | – | – | · | ·
N#Cc1c(N)nc2c3c(sc(=N)c2c1N)NC(=O)CC3c1ccccc1 (centres undefined) | – | – | – | 22 | – | – | 25 | –
CC(C)CCN1C(=O)c2ccc(C(=O)NCC3CCCO3)cc2C1=O (centres undefined) | – | – | – | – | – | – | · | ·
O=C(NNC(=S)NC(=O)c1ccccc1[N+](=O)[O-])c1ccccc1O | – | – | – | 31 | – | – | – | –
